Only some compounds are listed: those with a hit (about 21% of all), similar ones and a draw of the others.
NS1 function inh = blocks influenza NS1 protein function | Potency, µM (doses to about 46.1 µM) | 270,000 tested, 0.4% active | AID 2326; calls by dose curve; also: actives are rising curves; nearly all actives have a fitted effect of over 50% in size
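S. cerevisiae expressing influenza A NS1, grown in glucose, washed, then diluted 1:100 into pH 6.0 -URA galactose medium with 23 nl compound. Growth recovery read as OD600; NS1-free strain serves as control.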
Pf growth 48h = P. falciparum growth inhibition at 48 hours (one generation) | Potency, µM (titrated, usually from 28.7 µM), usual class: inhibitors | P. falciparum luciferase growth in erythrocytes, 48 h | 310,000 tested, 5.9% active
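Cell-based growth assay: transgenic P. falciparum expressing firefly luciferase, cultured in red cells within RPMI 1640 containing 0.5% w/v Albumax, 24 mM bicarbonate and gentamycin. A drop in luciferase activity indicates inhibition.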
Pf growth 96h = inhibits malaria parasite growth, 96 h; P. falciparum luciferase reporter growth, 96 h; Potency, µM (doses to about 28.7 µM), most hits filed as inhibitors; 320,000 tested, 6.9% active
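96 h incubation, 37 C, 5% CO2, of luciferase-reporter P. falciparum-infected RBCs (2% hematocrit, 0.05% parasitemia final) with test compounds; endpoint luminescence.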
Cycloheximide cs = affects cycloheximide protein synthesis inhibition readout, counter-screen | max response, % | AID 2314 | cell reporter, cycloheximide protein synthesis inhibition counterscreen | 300,000 tested, 12% active; in the data active = max response mostly above about 13%, no sharp cut-off; inactive = mostly below about 14%; also: read at 38.3 µM for the half of the compounds with a filed dose
Shiga inhibitor = inhibitors of Shiga toxin in Vero cells | Vero cells, Shiga toxin protein synthesis inhibition reporter | inhibition, % at 38.7 µM | 290,000 tested, 9.2% active; in the data active = inhibition mostly above about 28%, no sharp cut-off; inactive = mostly below about 43%
Each line names hits and unclear results; the compound was inactive in the other large screens. Unless noted, calls follow the shape of the dose curve; as a rule, active = well fitted inhibition curve with a large enough effect; inconclusive = small, poorly fitted or top-dose-only effect, or another doubt; inactive = no such curve, though single readings can be large or run the other way.

Cc1ccnc(Sc2ccc([N+](=O)[O-])cn2)n1	Pf growth 48h inconclusive, Pf growth 96h 13µM, Cycloheximide cs 10
Cc1cc(=O)oc2c3c(cc(OCC(=O)NCc4ccccc4)c12)OC(C)(C)CC3	Pf growth 48h inconclusive, Pf growth 96h 12µM
CCC(=O)N1CCN(c2ccc(NC(=O)c3cc4ccccc4o3)cc2)CC1	Pf growth 48h inconclusive, Cycloheximide cs 16
Cc1ccc(C)c(C(=O)COC(=O)c2cc([N+](=O)[O-])ccc2N2CCOCC2)c1	Pf growth 48h inconclusive, Pf growth 96h 15µM (no result: NS1 function inh, Cycloheximide cs, Shiga inhibitor)
Cc1cc(=O)[nH]c(SCC(=O)c2ccccc2)c1C#N	none
CCCC(=O)c1ccc(N2CCCC2)c(F)c1	Cycloheximide cs 36.9, Shiga inhibitor 76.1
Cc1cc(C(=O)COC(=O)c2ccc([N+](=O)[O-])o2)c(C)n1CC1CCCO1 (centres undefined)	Cycloheximide cs 49, Shiga inhibitor 123
CCCCOc1ccc(OCCNS(=O)(=O)N(C)C)cc1	Cycloheximide cs 20
COc1cc(NC(=O)c2cnc(N)o2)cc(C(=O)Nc2cccc(C(F)(F)F)c2)c1	NS1 function inh inconclusive, Pf growth 48h 10µM, Pf growth 96h 13µM
CC(=Nc1cccc(O)c1)c1sc2ccccc2c1O	Cycloheximide cs 55, Shiga inhibitor 111
CN(C)C=NC(=O)c1cc(C(=O)c2ccc(C(C)(C)C)cc2)c[nH]1	Cycloheximide cs 44, Shiga inhibitor 83 (no result: NS1 function inh)
Cc1ccc(NC(=O)CSc2nnnn2C)cc1S(=O)(=O)N(C)C	Cycloheximide cs 16.7
CCOC(=O)N1CCN(C(=O)c2noc3c2COc2ccccc2-3)CC1	Pf growth 96h inconclusive, Cycloheximide cs 20
COCCn1c(SCc2ccc(C(=O)OC)o2)nc2cc(Cl)ccc2c1=O	Pf growth 48h inconclusive
CCCCC(=O)NCc1ccc2c(c1)cc(C)n2C	NS1 function inh inconclusive, Shiga inhibitor 52
NC(=O)c1c(N)sc2c1CCC2	none
O=c1[nH]c(CSc2nc3ccccc3s2)nc2ccccc12	Cycloheximide cs 30, Shiga inhibitor 52
CCN1CCN(C(=O)CCN2C(=O)COc3ccc(C)cc32)CC1	none
O=C(Nc1ccc(Cl)c(Cl)c1)C1CCN(C(=O)c2ccco2)CC1	none (no result: NS1 function inh, Cycloheximide cs, Shiga inhibitor)
COc1ccc(/C=C(\C#N)C(=O)NCc2ccccc2)cc1	Pf growth 96h inconclusive, Cycloheximide cs 34, Shiga inhibitor 87
Cc1ccccc1NC(=O)COc1coc(CN2CCN(c3ccccc3)CC2)cc1=O	Pf growth 48h inconclusive (no result: NS1 function inh, Cycloheximide cs, Shiga inhibitor)
COC(=O)c1ccc(Cn2c(O)c(N=NC(N)=S)c3ccccc32)o1	Pf growth 96h inconclusive
COc1ccc(-n2c(C)cc(/C=C3\C(=O)NN(c4ccccc4)C3=O)c2C)cc1	Cycloheximide cs 39, Shiga inhibitor 50
Cc1ccc(-c2[nH]c3ccccc3c2SCCNC(=O)c2ccc(S(=O)(=O)N3CCOCC3)cc2)cc1	Pf growth 48h inconclusive, Pf growth 96h 8.28µM
c1ccc(-n2ncc3c(NCc4ccco4)ncnc32)cc1	Cycloheximide cs 53, Shiga inhibitor 85 (no result: Pf growth 96h)
CC1Oc2ccccc2N(CC(=O)Nc2ccc3c(c2)OCCO3)C1=O (centres undefined)	Pf growth 96h 11.7µM, Cycloheximide cs 44.3
O=C(COc1cccc2cccnc12)Nc1ccccc1N1CCOCC1	Pf growth 96h inconclusive (no result: NS1 function inh)
O=C(NC(=S)Nc1ccc2[nH]c(=O)[nH]c2c1)c1ccccc1F	none
CCN(CC(=O)Nc1cccc(OC)c1)C(=O)C1CCN(C(=O)Nc2ccccc2)CC1	Pf growth 96h inconclusive (no result: Pf growth 48h)
CCOCCn1c(CN2CCN(C(c3ccccc3)c3ccccc3)CC2)nc2c1c(=O)n(C)c(=O)n2C	Pf growth 48h 1.5µM
NCCS(=O)O	none (no result: Pf growth 48h, Pf growth 96h, Cycloheximide cs, Shiga inhibitor)
C/C(CC(=O)Nc1cc(Cl)ccc1Cl)=N\NC(=O)c1ccco1	Pf growth 96h inconclusive, Cycloheximide cs 51.1, Shiga inhibitor 82.6
Cc1ccc(C(c2nnnn2C2CCCCC2)N2CCc3ccccc32)cc1 (centres undefined)	Pf growth 48h 12µM, Pf growth 96h inconclusive
CCCCC1=C([O-])C2N=CC=CC2=[N+](c2ccccn2)C1=O (centres undefined)	none
C=CCn1c(Cc2cccs2)nnc1SCC(=O)Nc1cc(OC)cc(OC)c1	none
Cc1ccccc1CSCc1nc2ccccc2[nH]1	Pf growth 48h inconclusive, Cycloheximide cs 32, Shiga inhibitor 39
Cc1cccc(C)c1NC(=O)CNC(=O)c1ccc(N2CCCC2=O)cc1	none (no result: NS1 function inh, Cycloheximide cs, Shiga inhibitor)
